Measured values: PubChem BioAssay (NCATS)
Results filed as inconclusive are left out. Calls of active or inactive are those of the source. Calls come from the whole dose curve; as a rule, active = well fitted inhibition curve with a large enough effect; inconclusive = small, poorly fitted or top-dose-only effect, or effect the other way; inactive = flat fitted curve, though single readings scatter.

Test: qHTS for Inhibitors of Plasmodium falciparum (GB4) proliferation (AID 504315);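 note: 0% = DMSO vehicle and -100% = 0.29 µM artemisinin control; nearly all actives have a fitted effect of over 50% in size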
Conditions: P. falciparum GB4 in erythrocytes, SYBR Green DNA, 72 h; series mostly up to 6.7 µM; activity change, negative = inhibition: at the top concentration
Source text: Plasmodium falciparum is a virulent malarial parasite that kills 1-2 million people worldwide each year. Malaria not only inflicts tremendous suffering and morbidity on the human population, but has dramatically influenced the course of civilization with profound sociological and economic implications (Shah, S. 2010). Transmitted by mosquitoes, the sporozoite form of the parasite enters the blood stream to infect hepatocytes, where they become merozoites that infect red blood cells (erythrocytes). Within erythrocytes, merozoites begin a […] cycle of growth and division, after which the parasite is released to infect new red blood cells. Gametocytes, which form within erythrocytes as well, circulate in the bloodstream and are ingested by the mosquito, thereby completing the life cycle (see CDC website). To profile malarial lines for differential chemical responses and to identify inhibitors of malarial growth, an assay that measures P. falciparum growth and replication within erythrocytes was employed. This assay uses a DNA binding fluorescent dye (SYBR Green) to detect parasite DNA following cell lysis. Because mature erythrocytes lack DNA, only Plasmodium-derived DNA is detected. The P. falciparum line cp250, derived from a malarial isolate from Cambodia, (Mu, J., et al. 2010) was added to the panel of lines, Dd2, HB3, 7G8 and GB4 in this study. Laboratory of Assay Development and Screening Technology [ADST] and NIH Chemical Genomics Center [NCGC] Boston University, Chemistry Department, Center for Chemical Methodology and Library Development [CMLD-BU] NIH National Institute of Allergy and Infectious Diseases [NIAID]
ADST Assay Protocol Summary: The 1536-well SYBR Green viability assay was based on the method of Bennett et al (2004) and described previously in 1536-well format (Yuan J., et al. 2009). For screening 3 ul culture medium was dispensed into 1536 well black clear bottom plates (Aurora Biotechnologies) using a Multidrop Combi (Thermo Fisher Scientific Inc.), 23 nL compounds in DMSO were added by a pin transfer (Cleveland, P.H. and Koutz, P.J, 2005) using a pin tool-based delivery system (Kalypsys), and 5 ul of erythrocytes infected with P. falciparum one of five lines (cp250, Dd2, HB3, 7G8 or GB4, 0.3% parasitemia, 2.5% hematocrit final concentration) were added. The plates were incubated at 37C in a humidified incubator in 5% CO2 for 72 h, and 2 ul lysis buffer (20 mM Tris HCl, 10 mM EDTA, 0.16% saponin, 1.6% triton X, 10X SYBR Green I (supplied as 10,000X final concentration by Invitrogen) was added to each well. The plates were mixed for 25 sec with gentle shaking and incubated overnight at room temperature in the dark. The following morning, fluorescence intensity at 485(14) nm excitation and 535(25) nm emission wavelengths was measured on an EnVision (Perkin Elmer) plate reader. Plate reads were normalized relative to the control inhibitor (0.29 uM artemisinin) and vehicle (DMSO) wells present on each plate and then corrected by an algorithm using vehicle-only control plates at the beginning and end of the compound plate stack. References Shah, S. (2010). The Fever: how malaria has ruled humankind for 500,000 years. New York, Sarah Crichton Books. CDC web site, http://www.cdc.gov/malaria/about/biology/index.html Mu, J., Myers, R.A., Jiang, H., Liu, S., Ricklefs, S., Waisberg, M., Chotivanich, K., Wilairatana, P., Krudsood, S., White, N.J., et Plasmodium falciparum genome-wide scans for positive selection, recombination hot spots and resistance to antimalarial drugs Nature Genetics 2010, 42, pp 268-271 Bennett TN, Paguio, M., Gligorijevic, B., Seudieu, C., Kosar, A. D., Davidson, E., and Roepe, P. D. Novel, rapid, and inexpensive cell-based quantification of antimalarial drug efficacy Antimicrobial Agents Chemother. 2004, 48(5): pp 1807-10 Yuan J, Johnson RL, Huang RL, Wichterman J, Jiang HY, Hayton K, Fidock DA, Wellems TE, Inglese J, Austin CP, Su XZ. […]

Activity change, negative = inhibition, inactive:
C[C@H]1CC[C@H]2C(=O)NC[C@H](O)CN2[C@H]1c1ccc(Br)cc1 12.7%, CCN1C(=NCc2ccc(OC)cc2)NC(c2cccc(C(F)(F)F)c2)C(C(=O)OC)=C1C (stereo not given) 10.9%, O=C(C=Cc1cccc([N+](=O)[O-])c1)c1ccccc1 5.53%, COC(=O)[C@@H]1CC[C@H](C)[C@@H](c2ccc(C)cc2)N1C(=O)c1ccc(C=NO[C@@H](C)c2cn([C@H](CO)Cc3ccccc3)nn2)cc1 -8.63%, C=CCN1C(=O)[C@@]2(CC(C)=CC[C@@H](C)O2)c2c(Br)cccc21 1.99%, COCCN1C(=NCC(C)C)NC(c2ccccc2)C(C(=O)OC)=C1C (stereo not given) -3.88%, COC(=O)[C@@H]1[C@@H](c2cccc(C(F)(F)F)c2)NC(=O)N(Cc2ccccc2)[C@@H]1C 1.66%, COc1cccc([C@@H]2Oc3ccc(OC)cc3[C@H](O)[C@@H]2O)c1 2.27%, CC=CCCN1C=C(C(C)=O)C(c2ccccc2)NC1=O (stereo not given) 4.44%, C#CCCCON=C1C[C@@H](O)[C@H](O)[C@H]2[C@@H]3C(=O)N(C[C@@H]4CCCO4)C(=O)[C@@H]3CC[C@@H]12 3.62%, COc1ccc2c(c1)O[C@@H](c1ccc3c(c1)OCO3)[C@H](OC(=O)Nc1ccc(C)c(Br)c1)C2=O 2.44%, COCC=CC1=CC2=CC(=O)C(C)(OC(=O)c3cnc4ccccc4n3)C(=O)C2=CN1Cc1ccc(OC)cc1 (stereo not given) 3.46%, COC(=O)CC=C[C@@H](C)[C@@H](COc1ccccc1Br)OC 9.96%, COC1=C[C@@H](C(=O)N[C@H]2CCCC[C@H]2NC(C)=O)[C@@H](C)[C@H](c2ccccc2)CC1=O -7.66%, COC(=O)[C@]1(C=C2c3ccccc3C[C@H](OC)[C@@H]2C)[C@@H]2CC=C[C@@H]21 -7.4%, COC(=O)c1ccc(CN2C(=O)[C@]3(O[C@H](C)CC4=CCCC43)c3c(Br)cccc32)cc1 (stereo not given in full) 7.99%, Cc1cc2c(nc1C)CCCN2CC(O)CN1CCCc2nc(-c3ccc(Br)cc3)ccc21 (stereo not given) 1.32%, C#CCN1C(=O)[C@]2(O[C@H](C)CC3=CCCC32)c2c(Br)cccc21 (stereo not given in full) 11.6%, c1ccc(-c2nc(-c3ccccc3)c(NC3CCCCC3)o2)cc1 -13.6%, COC(=O)C1=C(C)C(=O)[C@]2(O)c3ccccc3N(C)[C@]12C -9.41%, CCN1C(=S)NC(c2cccc(F)c2)C(C(=O)OC)=C1C (stereo not given) -13.9%, CCCCCCC(=O)Cc1cc(OC)c(OC)cc1C=C(C(C)=O)C(=O)OC 0.598%, O=c1oc2ccccc2c2c1[C@H]1O[C@](c3ccsc3)(Cc3c1ccc1ccccc31)O2 -4.25%, COC(=O)[C@H](C=C[C@H](C)Cc1cc(Br)cc(OCc2ccccc2)c1OC)OCc1ccccc1 4.14%, CC(C)CON=C1C[C@@H](O)[C@@H](O)[C@@H]2[C@H]3C(=O)N(Cc4ccccc4)C(=O)[C@@H]3CC[C@@H]12 0.0409%, CCCCCCC#C[C@@H]1C=C[C@H](OC(=O)OCC)[C@@H](COC(=O)OCC)O1 3.6%, CCN1C(=NCc2ccccc2)N[C@@H](CCc2ccccc2)[C@H](C(=O)OC)[C@H]1C 4.84%, CCN1C(=O)N(S(=O)(=O)C(F)(F)F)C(c2ccccc2)C(C(=O)OC)=C1C (stereo not given) -3.34%, COC(=O)C[C@H]1c2ccccc2[C@@H]2C(=C[C@@H](C)[C@H]3C(=O)N(O)C(=O)[C@H]32)N1C(=O)OC -5.03%, COC(=O)CC=C1c2ccc(OC)cc2[C@@H](OC)[C@@H]1C 0.335%, CCN1C(=O)NC(CCc2ccccc2)C(C(=O)OC)=C1C (stereo not given) 2.95%, COC(=O)C1=C(C(=O)OC)[C@@H]2N(C)c3ccccc3[C@@]23CCC(=O)N(Cc2ccc4c(c2)OCO4)C3=N1 -4.21%, CC1=CC[C@@H](C)O[C@@]2(C1)C(=O)N(Cc1ccc(Br)cc1)c1ccccc12 -3.95%, CC(=O)O[C@H](C(=O)O[C@@H]1C[C@@H](CCC[C@H]2O[C@H](C(=O)OC(C)C)CC[C@@H]2C)O[C@@H](CC#N)C1)c1ccccc1 8.93%, CCOC(=O)CN1C(=O)NC(CCc2ccccc2)C(C(C)=O)=C1C (stereo not given) -3.94%

Potency, inactive:
C#CCN1C(=O)CC[C@@]23C1=NC(C(=O)OC)=C(C(=O)OC)[C@@H]2N(CC=C(C)C)c1ccccc13, COc1cc2c(cc1OC)[C@@H]1O[C@](c3ccsc3)(C2)OC2=C1C(=O)OC1(CCCCC1)C2, C[C@H]1Cc2c(COc3ccccc3)nc3c(c2CO1)CN(C(=O)C1CCCCC1)CC3, CCN1C(=O)N[C@@H](c2cccc(C(F)(F)F)c2)[C@H](C(C)=O)[C@H]1C, C(=Cc1nc(-c2ccccc2)oc1Nc1ccc2ccccc2c1)c1ccccc1
